Most compounds without a hit are left out; they make up all but 0.9% or so of the library.
TR-FRET SRC-2 ct: TR-FRET signal artefacts, primary screen, artefact control for PPARgamma SRC-2 agonist project, biochemical | TR-FRET artefact counter-screen; stronger effect = higher value | TR-FRET ratio at 8 µM | 200,000 tested, 0.4% active | AID 1049, 2008; in the data active = TR-FRET ratio above about 2000
SRC3 TRFRET art: TR-FRET detection interference compounds, artefact control for PPARgamma SRC-3 recruitment agonists, biochemical, TR-FRET ratio; TR-FRET artefact counter-screen, PPARgamma/SRC-3 format; stronger effect = higher value; TR-FRET ratio at 8 µM; 99,000 tested, 0.39% active; in the data active = TR-FRET ratio above about 2000
PPARg SRC1 recr: PPARgamma agonists recruiting SRC-1 coactivator, primary screen, biochemical; 200,000 tested, 0.41% active; Peroxisome proliferator-activated receptor gamma (Homo sapiens), P37231; activation, % at 8 µM; PPARgamma-SRC-1 coactivator recruitment biochemical assay; in the data active = activation above about 19%;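 note: 0% = DMSO and 100% = reference agonist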
Target sequence (P37231 whole entry, looked up): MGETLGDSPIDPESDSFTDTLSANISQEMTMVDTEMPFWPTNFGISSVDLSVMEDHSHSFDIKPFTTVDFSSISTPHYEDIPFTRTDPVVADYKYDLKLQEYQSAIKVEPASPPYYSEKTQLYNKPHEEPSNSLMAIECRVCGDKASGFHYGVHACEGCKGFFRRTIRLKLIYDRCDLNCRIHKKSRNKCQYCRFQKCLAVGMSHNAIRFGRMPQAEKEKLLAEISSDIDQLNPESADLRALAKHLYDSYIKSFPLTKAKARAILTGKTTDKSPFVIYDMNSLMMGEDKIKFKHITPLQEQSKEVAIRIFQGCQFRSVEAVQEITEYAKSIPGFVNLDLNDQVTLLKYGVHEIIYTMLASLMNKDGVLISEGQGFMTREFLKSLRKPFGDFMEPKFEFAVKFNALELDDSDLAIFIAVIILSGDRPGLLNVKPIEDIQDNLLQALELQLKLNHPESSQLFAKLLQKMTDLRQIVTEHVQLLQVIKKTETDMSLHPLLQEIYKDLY
SRC1 TRFRET art: TR-FRET detection interference compounds, primary screen, artefact control for PPARgamma SRC-1 recruitment agonists, biochemical, TR-FRET emission ratio; TR-FRET detection artefact counter-screen; stronger effect = higher value; TR-FRET ratio at 8 µM; 99,000 tested, 0.34% active; AID 1051, 2008; in the data active = TR-FRET ratio above about 2300
PPARg SRC3 recr: PPARgamma agonists recruiting SRC-3 coactivator, primary screen, biochemical | biochemical PPARgamma/SRC-3 coactivator recruitment assay | activation, % at 8 µM | 200,000 tested, 0.26% active | AID 731, 2007; in the data active = activation above about 23%;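 note: 0% = DMSO and 100% = reference agonist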
PPARg SRC-2 ag: agonists of PPARg-SRC-2 recruitment, primary screen, biochemical, HTS; AID 1032, 2008; Peroxisome proliferator-activated receptor gamma (Homo sapiens), P37231; 200,000 tested, 0.34% active; activation, % at 8 µM; PPARgamma LBD-SRC-2 recruitment;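 note: 0% = vehicle and 100% = reference agonist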
PPARg SRC2 ag: agonists of PPARgamma SRC-2 coactivator recruitment, confirmation, biochemical, HTS; shares compounds with PPARg SRC3 recr; biochemical SRC-2 recruitment by PPARgamma; activation, % at 8 µM; 790 tested, 52% active; AID 1297, 2008;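 note: 0% = vehicle alone and 100% = reference agonist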
PPARg SRC1 conf: PPARgamma agonists recruiting SRC-1 coactivator, confirmation, biochemical; 790 tested, 43% active; PPARgamma–SRC-1 coactivator recruitment biochemical assay; activation, % at 8 µM; shares compounds with PPARg SRC3 recr; in the data active = activation above about 20%;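 note: 0% = vehicle wells and 100% = reference agonist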
PPARg SRC3 ag: PPARgamma-driven SRC-3 coactivator recruitment agonists, confirmation, biochemical | AID 1301, 2008 | biochemical PPARgamma-SRC-3 coactivator recruitment, agonist mode | shares compounds with PPARg SRC3 recr | activation, % at 8 µM | 790 tested, 29% active; in the data active = activation above about 24%;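 note: 0% = vehicle wells and 100% = reference agonist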
The depositor's hits bear a star; · = no result shown. Cut-off read from the data, not from the text of the source, unless noted: active = activation above about 22%; inactive = the rest.

SMILES	TR-FRET SRC-2 ct	SRC3 TRFRET art	PPARg SRC1 recr	SRC1 TRFRET art	PPARg SRC3 recr	PPARg SRC-2 ag	PPARg SRC2 ag	PPARg SRC1 conf	PPARg SRC3 ag
S=c1[nH]cnc2sc(-c3ccccc3)cc12	2602*	2631*	46.4*	3261*	30.1*	51.7*	33.0*	22.2*	20.7
O=C(c1ccccc1)N1CCSc2sccc2C1=O	2115*	2052*	20.4	2582*	11.9	28.9*	39.5*	31.7*	24.3*
O=c1oc2cc(O)ccc2c2ccccc12	2392*	·	27.6*	·	59.8*	47.1*	29.6*	17.1	22.4
CCOC(=O)/C(C#N)=C\C=C1C=CN(C)C=C1	1925	·	24.2*	·	21.4	31.8*	14.6	9.1	8.8
O=C(CSc1nc2scc(-c3ccco3)c2c(=O)n1-c1ccccc1)N1CCOCC1	2021*	·	22.6*	·	36.7*	34.9*	26.0*	21.3*	19.0
COc1ccc(O)c(/C=N/Nc2nc3ccccc3[nH]2)c1	1754	1959	7.4	2218	21.1	26.3*	7.8	8.4	9.3
O=C(Nc1nccc(-c2cccs2)n1)c1cccs1	1536	·	-1.5	·	3.5	4.0	·	·	·
O=C(N/N=C/c1ccc(N2CCOCC2)o1)c1cccc(C(F)(F)F)c1	1609	·	11.7	·	12.7	23.6*	5.6	3.8	3.9
O=C(O)c1cn(-c2ccc(N3CCCC3)c(F)c2)c2c(F)c(F)c(F)cc2c1=O	3278*	3524*	67.3*	4223*	38.1*	67.8*	-4.9	-4.0	3.7
COCCNC(=O)CSc1c2c(nc3ccc(Cl)cc13)CCCC2	2154*	2446*	39.1*	2521*	19.9	31.2*	18.6	10.1	12.0
OC1(c2ccc(Cl)cc2)CN(c2ccccc2)C2=[N+]1CCS2 (stereo not drawn)	1612	1793	7.9	1791	5.0	5.7	·	·	·
CCOC(=O)N1C2C=C(C)[C@@H]2[C@@H]2CC(=O)N21 (stereo partly drawn)	1536	1363	-3.1	1624	0.0	2.1	·	·	·
Cc1cc(=O)[nH]c2c1c(C)nn2C1CCCCC1	1495	·	0.8	·	8.6	6.1	·	·	·
COc1cc(/C=C/C(=O)OCC(=O)Nc2ccc(C)cc2[N+](=O)[O-])ccc1O	1465	1635	15.6	2042	9.1	24.9*	12.5	8.4	8.2
COc1ccc2c(Cl)c(C(=O)NN)sc2c1	1487	·	-0.8	·	3.4	0.0	·	·	·
COc1ccc(Br)cc1CNc1ccc(O)cc1	1752	·	10.1	·	18.4	23.4*	7.0	4.8	6.0
CCn1cc(/C=N\NC(=O)c2csc3ccccc23)c(C)n1	1413	·	0.3	·	0.0	4.6	·	·	·
Cn1c(=O)cc(SCC(=O)NCC2CCCO2)c2ccccc21 (stereo not drawn)	2686*	·	45.3*	·	78.1*	49.3*	34.8*	22.5*	22.5
CN(C)CCN1C(=O)C(O)=C(C(=O)c2cc3ccccc3o2)C1c1ccccn1 (stereo not drawn)	1299	·	5.4	·	15.4	-6.0	·	·	·
CN(C)C(CNC(=O)c1ccc2c(=O)n(-c3ccccc3F)c(=S)[nH]c2c1)Cc1ccccc1 (stereo not drawn)	1481	1650	11.2	1895	-0.7	2.7	·	·	·
S=C(Nc1ccc2nsnc2c1)N1CCCCC1	1710	1795	17.4	2191	9.0	21.8*	21.4	18.4	13.9
